Measured values reported in the supplement of paper PMC4166925.
± gives the standard deviation of the averaged measurements. Whole data set: some 33,000 sequences, median “E-score (dimensionless, -0.5 to 0.5)” near -0.046, cut for the highest 2% near 0.36. The sample as a whole holds a higher share of the highest values than the screen did.

What follows are sequences tested on T1, SpTbr T-box DNA-binding domain (GST fusion) (assay: PBM E-score of 8-mer (E-score (dimensionless, -0.5 to 0.5)); Tbr is Tbrain of the sea star Patiria miniata (Pm) or the sea urchin Strongylocentrotus purpuratus (Sp); higher = stronger binding preference). Conditions: the construct has about 5 more residues each side.
T1 sequence: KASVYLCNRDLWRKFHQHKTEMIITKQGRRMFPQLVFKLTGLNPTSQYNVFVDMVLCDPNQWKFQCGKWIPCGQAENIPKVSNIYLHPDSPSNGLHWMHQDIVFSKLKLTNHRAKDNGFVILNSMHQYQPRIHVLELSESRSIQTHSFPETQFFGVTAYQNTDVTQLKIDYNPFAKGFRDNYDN
Method: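 Universal protein-binding microarray (Agilent AMADID 016060, 60-bp probes with a 35-bp variable region) incubated with 200 nM GST-fused Strongylocentrotus purpuratus Tbr T-box DNA-binding domain (residues 362-554) in PBS pH 7.5. Scored for every ungapped 8-mer (given with its reverse complement) as E-score (range -0.5 to 0.5; >0.45 counts as bound) and Z-score of median probe intensity. Two replicate arrays (datasets 1 and 2).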
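Note: protein at 200 nM in PBS on universal double-stranded arrays.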

Row | Sequence | PBM E-score of 8-mer
1 | AAACCTGT | 0.0331 ± 0.12
2 | ACAACCAT | 0.0868 ± 0.041
3 | ACGCAACA | 0.121 ± 0.024
4 | GCGCGAGC | 0.298 ± 0.053
5 | ATGTGTCC | 0.144 ± 0.014
6 | GCGACACA | 0.31 ± 0.0039
7 | GAGTGCAA | 0.0398 ± 0.012
8 | GCGGGTGA | 0.261 ± 0.03
9 | ACGTGAAC | 0.126 ± 0.031
10 | TTGTTAAA | 0.184 ± 0.12
11 | GGGGTGAC | 0.293 ± 0.043
12 | ACCGTGTG | 0.203 ± 0.052
13 | TAACCAGA | -0.055 ± 0.015
14 | CGAACGAG | 0.0552 ± 0.067
15 | GAGGTGAA | 0.198 ± 0.0028
16 | AATCACAC | 0.457 ± 0.011
17 | ACAGTGTC | 0.213 ± 0.0024
18 | CGAGGTAC | -0.11 ± 0.026
19 | AAGGTGAT | 0.384 ± 0.023
20 | GTCGCAAA | 0.0958 ± 0.038
21 | TGAAACCA | -0.0205 ± 0.016
22 | ATCCCAGA | -0.0492 ± 0.043
23 | AGGGGGAT | -0.262 ± 0.033
24 | AATGTGTA | 0.207 ± 0.05
25 | ATGTGATA | 0.254 ± 0.024

Row | Sequence | PBM E-score of 8-mer
26 | CACGTGTC | 0.391 ± 0.014
27 | GGATACAA | 0.0747 ± 0.011
28 | GTAGCGCA | -0.148 ± 0.091
29 | GGGTGCCA | 0.3739 ± 0.003
30 | ACTGCGAA | 0.332 ± 0.018
31 | AGTGTGGC | 0.33 ± 0.014
32 | AGCACTTG | 0.168 ± 0.018
33 | CGTCGAGA | -0.0352 ± 0.014
34 | CGGAATGC | -0.214 ± 0.051
35 | AGACAGCG | -0.00288 ± 0.048
36 | AAACGTGT | 0.368 ± 0.018
37 | GTCAACAA | 0.333 ± 0.0095
38 | TACAGCGA | -0.193 ± 0.038
39 | GATTCAGA | -0.233 ± 0.061
40 | CGCGCCTC | 0.365 ± 0.039
41 | AATCTCAG | -0.0558 ± 0.035
42 | CACTTAGG | 0.117 ± 0.04
43 | ACCCTTGA | -0.0396 ± 0.029
44 | CGTTGAAG | 0.0941 ± 0.031
45 | ATCACATA | 0.251 ± 0.055
46 | ATTGCGAA | 0.284 ± 0.041
47 | GCCGACCC | -0.201 ± 0.12
48 | TAGTGCAA | 0.247 ± 0.024
49 | AATGGATC | -0.0632 ± 0.037
50 | GTCCAGCA | -0.295 ± 0.06

Row | Sequence | PBM E-score of 8-mer
51 | AGGCGCGA | 0.471 ± 0.0037
52 | ACACATTG | 0.368 ± 0.01
53 | ACACCTAT | 0.4592 ± 0.0012
54 | CCCAACTA | -0.164 ± 0.083
55 | ACACTCAC | 0.366 ± 0.004
56 | GTCACAAC | 0.293 ± 0.0073
57 | GGTGCTAA | 0.4658 ± 0.00059
58 | CCGTGTGC | 0.0129 ± 0.03
59 | GCGTCGAC | 0.114 ± 0.082
60 | CATGCTAA | 0.0578 ± 0.029
61 | GATCTCAA | 0.0536 ± 0.028
62 | GATGCAAA | 0.0247 ± 0.033
63 | ACTCACAT | 0.124 ± 0.049
64 | ATTCACAG | 0.395 ± 0.025
65 | GGTTCATA | -0.0395 ± 0.039
66 | TCTGAGAA | -0.238 ± 0.12
67 | AGGCTAAT | -0.255 ± 0.1
68 | GGACACCC | 0.185 ± 0.023
69 | AAGTGCGA | 0.483 ± 0.0069
70 | GTCACCTA | 0.392 ± 0.017
71 | AGCAACAA | 0.1945 ± 0.00053
72 | CGCACAGC | 0.122 ± 0.012
73 | GACACTCC | 0.316 ± 0.0096
74 | GGGCGTTA | 0.2697 ± 0.0022
75 | ACTCTTTA | 0.0329 ± 0.022

Row | Sequence | PBM E-score of 8-mer
76 | AGGCCATA | -0.0266 ± 0.0079
77 | AGGTGGAA | 0.0503 ± 0.028
78 | CCAACACG | 0.232 ± 0.013
79 | AGACCCAC | 0.0705 ± 0.1
80 | CAGGTCGC | 0.225 ± 0.038
81 | GGTAACAC | 0.435 ± 0.0032
82 | ACCTTAGC | 0.211 ± 0.014
83 | CCTCGTAC | -0.22 ± 0.0077
84 | AGCGAAAA | -0.0276 ± 0.011
85 | CCGTGCCC | -0.244 ± 0.013
86 | ACTCCGGA | -0.0213 ± 0.013
87 | GGCTGTCA | 0.172 ± 0.051
88 | CGTGTCAC | 0.362 ± 0.034
89 | CCCGATAA | 0.0927 ± 0.11
90 | ACAGTCCG | 0.00019 ± 0.0047
91 | CGCAATTC | 0.169 ± 0.0051
92 | TGTTAACA | 0.421 ± 0.029
93 | TGGTGCAA | 0.214 ± 0.0077
94 | CACTTCAG | 0.269 ± 0.049
95 | ACAGGTGC | 0.436 ± 0.013
96 | AACCTTTA | 0.000765 ± 0.041
97 | GGTACTAC | -0.3 ± 0.033
98 | ATTGTGAA | 0.317 ± 0.067
99 | ATGCGAAC | 0.154 ± 0.017
100 | AATAGATG | 0.0328 ± 0.094

Row | Sequence | PBM E-score of 8-mer
101 | GAAGGTAC | -0.239 ± 0.019
102 | GCGTGTCA | 0.313 ± 0.024
103 | CAAGGTCC | -0.257 ± 0.041
104 | CAAGTTCG | 0.0356 ± 0.0073
105 | AACGAGCG | 0.0213 ± 0.0072
106 | ACACCTTA | 0.46892 ± 0.00038
107 | ATCTGGCG | 0.0377 ± 0.0091
108 | AGCCTACC | -0.245 ± 0.012
109 | CACACAGG | 0.244 ± 0.0081
110 | TAGCGCGA | 0.3785 ± 0.0014
111 | CGCGCGAA | 0.408 ± 0.013
112 | CAGATGCG | -0.139 ± 0.019
113 | AAACTTCG | -0.00264 ± 0.024
114 | GCGTGTGA | 0.399 ± 0.0074
115 | AAGAGAGA | -0.141 ± 0.03
116 | GCCGCGAA | 0.343 ± 0.0045
117 | GCGAATAC | 0.228 ± 0.018
118 | ATGGGAAC | -0.109 ± 0.011
119 | TAGTGAGA | 0.209 ± 0.089
120 | CACCTACC | 0.394 ± 0.01
121 | CACAACAC | 0.3898 ± 0.0017
122 | CAACCTGA | -0.0529 ± 0.059
123 | CACAGTTA | 0.147 ± 0.022
124 | AAAGAGAG | -0.0256 ± 0.025
125 | CTAAGGAA | -0.158 ± 0.034

Row | Sequence | PBM E-score of 8-mer
126 | CGCACCGA | 0.0672 ± 0.045
127 | ACCGTCTA | -0.0953 ± 0.012
128 | ATGCCTGC | -0.295 ± 0.061
129 | CGCAGCAC | 0.0169 ± 0.017
130 | GACGCGAA | 0.138 ± 0.006
131 | AGTAGGTG | 0.3972 ± 0.0024
132 | GATGCCTA | -0.279 ± 0.11
133 | AGGTGACG | 0.453 ± 0.0078
134 | TACACATA | 0.168 ± 0.022
135 | ATTGTCAG | 0.0298 ± 0.045
136 | CCAATAAG | -0.199 ± 0.0037
137 | CTAGTTTA | -0.132 ± 0.14
138 | TCCACGGA | -0.0375 ± 0.11
139 | GATCCTCA | 0.11 ± 0.055
140 | CAGCATGA | -0.154 ± 0.015
141 | ACGCGAGT | 0.107 ± 0.072
142 | AACACCTT | 0.479 ± 0.0049
143 | GTGCTCTA | -0.178 ± 0.029
144 | CCTCCATC | -0.0262 ± 0.042
145 | ATGTGGAA | 0.0153 ± 0.034
146 | CTATAGAG | -0.282 ± 0.072
147 | GGGCGAAC | -0.0364 ± 0.016
148 | ACAGTGTG | 0.338 ± 0.011
149 | CGGTGGCA | 0.186 ± 0.053
150 | TGTGCTAA | 0.26 ± 0.011

Row | Sequence | PBM E-score of 8-mer
151 | GCGTGAGA | 0.361 ± 0.03
152 | ACACCACC | 0.365 ± 0.0069
153 | ACACTCCG | 0.367 ± 0.023
154 | AAGGCGTG | 0.392 ± 0.037
155 | GAACAAAA | -0.0265 ± 0.017
156 | ACACTTAC | 0.4 ± 0.024
157 | AACCTCTC | -0.0774 ± 0.028
158 | AATCGCAC | 0.4074 ± 0.00091
159 | CCACACCC | 0.414 ± 0.024
160 | GTGTTAAA | 0.395 ± 0.026
161 | TGCGCTAA | 0.191 ± 0.035
162 | ACGCGTGA | 0.407 ± 0.0058
163 | CCGTGAGA | 0.143 ± 0.015
164 | GCGTGACA | 0.345 ± 0.023
165 | ATAGCACG | 0.34 ± 0.0094
166 | CTCCACAA | 0.136 ± 0.0093
167 | ATTCGCAC | 0.4705 ± 0.0024
168 | CTTCGCAC | 0.461 ± 0.015
169 | ACGCGAAA | 0.138 ± 0.018
170 | AGTGAGAC | 0.169 ± 0.04
171 | CGAGGGTA | -0.211 ± 0.033
172 | AAAGTAGA | -0.0436 ± 0.055
173 | CTCGACAC | 0.3634 ± 0.0018
